Assay results: PubChem BioAssay
The source made the active and inactive calls.

How the values were obtained:
[1] = system: PRMT1 (protein arginine N-methyltransferase 1); test: PRMT1 binders on small-molecule microarrays, primary screen, biochemical, small-molecule microarray, 635 nm fluorescence (AID 1088); settings: small-molecule microarray binding, higher = more signal;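 further: binding of Prmt1 protein to compounds spotted on small-molecule microarray slides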
[2] = yeast growth modulation, basal conditions, primary screen, YJM789 clinical isolate, OD600, 24 h (AID 1089);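 further: growth of clinical yeast isolate S. cerevisiae YJM 789 seeded 1000 cells per well; test concentration not given here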; settings: S. cerevisiae YJM789 growth, higher = more signal, called active from +8 up or from −8 down
[3] = fission yeast growth modulation, primary screen, strain 972, OD600, 24 h, no modulator (AID 1090);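 further: basal condition with compound alone and no growth modifier present; test concentration not given here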; settings: S. pombe 972 growth, higher = more signal, called active from +8 up or from −8 down
[4] = S. cerevisiae growth modulation with rapamycin, primary screen, strain BY4716, OD600, 96 h (AID 1091); settings: higher = more signal, called active from +8 up or from −8 down; further: test concentration not given here
[5] = target: Torsin-1A-interacting protein 2 (Homo sapiens) (UniProt Q8NFQ8); test: LULL1 binders on small-molecule microarray, primary screen, cell lysate, human LULL1 lysate, 635/667 nm fluorescence (AID 1092); settings: hLULL1 lysate binding, 635 nm fluorescence, higher = more signal;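 further: probe is lysate of COS7 cells overexpressing human LULL1; score merges per-feature 667 nm fluorescence with signal-to-noise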
Torsin-1A-interacting protein 2 (Homo sapiens), sequence (Q8NFQ8 whole entry, looked up): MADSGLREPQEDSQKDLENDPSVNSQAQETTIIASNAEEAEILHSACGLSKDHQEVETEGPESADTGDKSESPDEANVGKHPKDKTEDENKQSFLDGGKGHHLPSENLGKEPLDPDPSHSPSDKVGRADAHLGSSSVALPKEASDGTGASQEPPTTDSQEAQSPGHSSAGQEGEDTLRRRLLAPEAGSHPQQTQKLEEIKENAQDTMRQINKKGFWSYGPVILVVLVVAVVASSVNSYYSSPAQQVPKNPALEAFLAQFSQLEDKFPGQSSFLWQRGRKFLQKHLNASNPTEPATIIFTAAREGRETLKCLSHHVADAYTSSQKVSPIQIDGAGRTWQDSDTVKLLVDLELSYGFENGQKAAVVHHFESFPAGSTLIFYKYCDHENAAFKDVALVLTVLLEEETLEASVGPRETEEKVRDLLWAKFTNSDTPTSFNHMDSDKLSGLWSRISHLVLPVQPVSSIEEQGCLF

[6] = E. coli growth modulation, two-sided OD650, primary screen, E. coli filamentation project, strain DRC41, 24 h (AID 1093); settings: OD650, 24 h, higher = more signal, called active from +8 up or from −8 down;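 further: MC1000 strain lacking acrAB efflux and sulA so SOS filamentation is blocked; test concentration not given here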
[7] = small-molecule microarray binders of probe aLefty2, primary screen, biochemical, biotinylated probe, 635/667 nm fluorescence (AID 1094); settings: higher = more signal;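 further: score merges spot fluorescence near 667 nm with spot signal-to-noise ratio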
[8] = system: Noggin (protein binding on small-molecule microarray); test: Noggin binders on small-molecule microarray, primary screen, biochemical, 635/667 nm fluorescence (AID 1095); settings: 635 nm fluorescence, higher = more signal;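 further: score merges 667 nm feature fluorescence with signal to noise over triplicate slides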
[9] = target: Neurogenic locus notch homolog protein 3 (Homo sapiens) (UniProt Q9UM47); test: NOTCH3 binders on small-molecule microarray, primary screen, biochemical, 635/667 nm fluorescence (AID 1096); settings: NOTCH3 binding, 635 nm fluorescence, higher = more signal
Neurogenic locus notch homolog protein 3 (Homo sapiens), sequence (Q9UM47 whole entry, looked up): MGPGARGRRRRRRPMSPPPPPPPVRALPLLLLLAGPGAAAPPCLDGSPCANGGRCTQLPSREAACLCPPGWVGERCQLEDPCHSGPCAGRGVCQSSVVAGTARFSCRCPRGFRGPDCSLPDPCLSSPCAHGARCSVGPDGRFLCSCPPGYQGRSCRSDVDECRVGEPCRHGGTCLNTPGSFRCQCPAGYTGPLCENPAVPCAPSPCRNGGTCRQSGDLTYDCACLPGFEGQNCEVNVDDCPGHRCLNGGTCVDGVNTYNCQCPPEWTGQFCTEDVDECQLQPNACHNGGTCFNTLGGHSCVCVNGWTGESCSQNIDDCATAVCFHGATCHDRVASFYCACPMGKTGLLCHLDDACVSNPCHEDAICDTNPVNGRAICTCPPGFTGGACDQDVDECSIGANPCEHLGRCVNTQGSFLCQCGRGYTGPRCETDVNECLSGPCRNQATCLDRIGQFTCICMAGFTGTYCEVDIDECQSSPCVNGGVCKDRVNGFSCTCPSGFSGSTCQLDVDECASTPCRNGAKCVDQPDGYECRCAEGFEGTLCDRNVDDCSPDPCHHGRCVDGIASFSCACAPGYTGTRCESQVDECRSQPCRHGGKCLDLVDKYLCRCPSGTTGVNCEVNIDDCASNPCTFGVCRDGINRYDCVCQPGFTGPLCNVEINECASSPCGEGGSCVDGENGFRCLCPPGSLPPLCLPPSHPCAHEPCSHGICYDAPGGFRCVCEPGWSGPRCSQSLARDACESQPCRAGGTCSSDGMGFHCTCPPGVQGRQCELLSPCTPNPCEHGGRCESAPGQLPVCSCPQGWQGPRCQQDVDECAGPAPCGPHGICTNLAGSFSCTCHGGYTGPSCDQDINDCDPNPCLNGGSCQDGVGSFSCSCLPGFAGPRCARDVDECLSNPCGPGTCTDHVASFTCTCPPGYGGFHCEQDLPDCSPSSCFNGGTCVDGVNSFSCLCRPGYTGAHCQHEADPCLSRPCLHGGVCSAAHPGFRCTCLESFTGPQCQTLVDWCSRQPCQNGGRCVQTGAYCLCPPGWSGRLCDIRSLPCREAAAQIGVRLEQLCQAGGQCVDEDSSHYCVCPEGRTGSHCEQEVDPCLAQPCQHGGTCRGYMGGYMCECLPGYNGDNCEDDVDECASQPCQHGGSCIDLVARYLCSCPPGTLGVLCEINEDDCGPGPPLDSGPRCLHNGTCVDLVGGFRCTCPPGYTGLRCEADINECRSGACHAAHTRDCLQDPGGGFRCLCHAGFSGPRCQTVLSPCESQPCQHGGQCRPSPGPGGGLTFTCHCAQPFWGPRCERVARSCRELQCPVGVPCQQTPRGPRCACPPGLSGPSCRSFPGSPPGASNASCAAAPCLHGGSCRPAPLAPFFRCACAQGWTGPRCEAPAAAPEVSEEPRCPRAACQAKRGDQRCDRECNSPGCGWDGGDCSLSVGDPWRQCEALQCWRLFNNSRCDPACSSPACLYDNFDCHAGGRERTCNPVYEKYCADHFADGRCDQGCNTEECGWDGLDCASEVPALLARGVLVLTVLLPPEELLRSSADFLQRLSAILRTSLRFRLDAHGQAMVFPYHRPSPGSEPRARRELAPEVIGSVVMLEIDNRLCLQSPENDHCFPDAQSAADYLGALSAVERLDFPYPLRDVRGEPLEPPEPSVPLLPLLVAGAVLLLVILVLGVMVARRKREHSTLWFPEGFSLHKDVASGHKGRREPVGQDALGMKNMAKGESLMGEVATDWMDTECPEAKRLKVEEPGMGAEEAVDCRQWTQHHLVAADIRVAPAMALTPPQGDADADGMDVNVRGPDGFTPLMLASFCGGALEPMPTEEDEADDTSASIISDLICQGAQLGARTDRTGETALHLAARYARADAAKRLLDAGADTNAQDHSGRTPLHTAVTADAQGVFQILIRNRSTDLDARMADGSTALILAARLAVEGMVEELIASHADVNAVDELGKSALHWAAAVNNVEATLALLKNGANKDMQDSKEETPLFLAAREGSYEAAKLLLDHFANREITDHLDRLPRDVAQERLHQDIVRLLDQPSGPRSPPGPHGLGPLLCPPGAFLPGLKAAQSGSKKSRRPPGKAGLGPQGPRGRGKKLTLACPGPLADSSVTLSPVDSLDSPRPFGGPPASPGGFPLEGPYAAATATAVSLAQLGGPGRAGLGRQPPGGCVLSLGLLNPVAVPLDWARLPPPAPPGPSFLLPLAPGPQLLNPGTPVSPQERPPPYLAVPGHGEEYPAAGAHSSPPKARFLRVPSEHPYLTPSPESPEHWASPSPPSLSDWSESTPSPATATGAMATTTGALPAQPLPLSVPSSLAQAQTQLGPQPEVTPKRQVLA

[10] = small-molecule microarray binders of probe aEGFR, primary screen, biochemical, biotinylated probe, 635/667 nm fluorescence (AID 1097); settings: higher = more signal;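 further: probe is a biotinylated anti-EGFR antibody binding compounds printed on slides; score combines fluorescence near 667 nm and signal to noise of each spot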

Row | SMILES | composite z-score [1] | z-score [2] | z-score [3] | z-score [4] | composite z-score [5] | z-score [6] | composite z-score [7] | composite z-score [8] | composite z-score [9] | composite z-score [10]
1 | CCOC(=O)C1=CCC(c2cccn2C(=O)OC(C)(C)C)N(S(=O)(=O)c2ccc(C)cc2)C1 (stereo not given) | 1.48 | -0.0556 (inactive) | 0.69 (inactive) | 0.382 (inactive) | 3.36 | -0.0304 (inactive) | 0.194 | 0.205 | 1 | -0.0004
2 | CCCCC(=C=CC[C@H](O)c1cccc(OCCO)c1)C[C@H](O)c1cc(Cl)cc(Cl)c1O | 1.53 | 0.59 (inactive) | -1.71 (inactive) | 0.102 (inactive) | 1.81 | 0.206 (inactive) | 0.206 | 0.999 | 0.883 | -0.112
3 | CC(C)(C)OC(=O)CC[C@@]1(C(=O)N2CCOCC2)N=C(c2ccc(OCCCO)cc2)O[C@@H]1c1ccccc1CN=[N+]=[N-] | 1.38 | -0.335 (inactive) | -0.183 (inactive) | -0.654 (inactive) | 3.83 | 0.675 (inactive) | 0.313 | 1.06 | 0.985 | 0.103
4 | C=CCNC(=O)[C@H]1[C@@H]2C(=O)O[C@@H](c3ccccc3)[C@@H](c3ccccc3)N2[C@@H](c2ccc(O)cc2)[C@]12C(=O)N(C(=O)OCCOC)c1ccc(C#Cc3ccc(OC)cc3)cc12 | 1.42 | 0.622 (inactive) | 0.074 (inactive) | 1.66 (inactive) | 2.23 | -0.866 (inactive) | -0.0302 | 0.44 | 0.892 | 0.0219
5 | C=C(C(=O)CC[C@@H](OC(=O)c1cccnc1)c1cccc(OCCO)c1)C(C)C | 0.271 | -1.11 (inactive) | -0.0738 (inactive) | 1.04 (inactive) | -0.826 | 1.12 (inactive) | -0.0962 | 0.597 | 0.144 | 0.0391
